Measured values published in PubChem BioAssay (NCATS).
Inconclusive results are not listed. Active and inactive are the calls of the source. Unless noted, calls follow the shape of the dose curve; as a rule, active = well fitted curve in the direction sought with a large enough effect; inconclusive = small, poorly fitted or top-dose-only effect, or another doubt; inactive = no such curve, though single readings can be large; an effect the other way counts as inactive or inconclusive.

Experiments:
[1] = AP1 Signaling Pathway (AID 357; active = well fitted curve in either direction with a large enough effect, not every such curve was filed as active; also: % is scaled to controls: 0 for no effect and ±100 for the full control effect)
Summary of the method: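 ME-180 cells with beta-lactamase reporter under AP-1 response element, stimulated with EC50 EGF; compounds tested in titration series, 5 h at 37 °C. CCF4 substrate added 2.5 h at room temperature; 460/530 nm emission ratio gave %activity and AC50.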

[2] = molecular target: Cytochrome P450 1A2 (Homo sapiens) (UniProt P05177); test: p450-cyp1a2 (AID 410; calls by dose curve; also: potency is read from the fitted curve at half-maximal effect;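 as to activity change, negative = inhibition: -100% = full effect of reference inhibitor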)
Cytochrome P450 1A2 (Homo sapiens), sequence (P05177 whole entry, looked up): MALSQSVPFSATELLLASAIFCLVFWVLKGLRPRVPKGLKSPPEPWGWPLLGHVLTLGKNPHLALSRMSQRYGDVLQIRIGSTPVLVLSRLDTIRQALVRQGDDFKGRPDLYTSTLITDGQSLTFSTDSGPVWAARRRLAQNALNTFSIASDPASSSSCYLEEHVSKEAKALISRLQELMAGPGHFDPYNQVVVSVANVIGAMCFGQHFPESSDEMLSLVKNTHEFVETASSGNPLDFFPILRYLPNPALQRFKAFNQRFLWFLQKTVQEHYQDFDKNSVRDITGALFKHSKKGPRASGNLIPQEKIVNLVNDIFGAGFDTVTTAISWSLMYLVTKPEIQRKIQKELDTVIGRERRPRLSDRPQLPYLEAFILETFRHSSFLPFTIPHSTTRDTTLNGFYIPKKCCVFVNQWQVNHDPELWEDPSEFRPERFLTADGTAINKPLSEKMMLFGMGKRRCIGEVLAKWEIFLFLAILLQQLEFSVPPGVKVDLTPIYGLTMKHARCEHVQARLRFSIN
Summary of the method: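 Human CYP1A2 (20nM) demethylated Luciferin-ME at its Km (100uM) in 100mM KPO4. After 10 min compound preincubation, NADPH regeneration ran the reaction 60 min at room temperature. Luciferin was read by luminescence, normalized to 57 uM furafylline.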

[3] = NFAT Signaling Pathway (AID 444; active = well fitted curve in either direction with a large enough effect, not every such curve was filed as active;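 also: carbachol stimulus at about its EC50 of 1 µM final; % is scaled to controls: 0 for no effect and ±100 for the full control effect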); conditions: Jurkat NFAT-bla M1, carbachol, beta-lactamase ratio, 5 h
Summary of the method: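 Jurkat cells carrying an NFAT-driven β-lactamase reporter and co-transfected muscarinic M1 receptor were treated with compound plus carbachol (1 uM final, an EC50 level) for 5 h at 37 °C. CCF4 loading followed for 1 h at RT; 460/530 nm ratio gave %activity.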

[4] = Stat Signaling Pathway (AID 446; active = well fitted curve in either direction with a large enough effect, not every such curve was filed as active;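 also: ME-180 cervical cancer cells given 40 pM IL-6 alongside compound; SIE-controlled beta-lactamase reporter measured as 460/530 nm FRET emission ratio; % is scaled to controls: 0 for no effect and ±100 for the full control effect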)
Summary of the method: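 IL-6/STAT signaling read in ME-180 cells via an SIE beta-lactamase reporter. Stimulus was 40 pM IL-6 (its AC50) for 5 hrs, so both activation and inhibition register.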

[5] = molecular target: Glucocorticoid receptor (Homo sapiens) (UniProt P04150); test: GR-GFP Redistribution (AID 450;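 active = compounds whose dose series gives a full or clear partial fitted curve of increased nuclear translocation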; also: potency is read from the fitted curve at half-maximal effect); conditions: U2OS GR-GFP nuclear translocation, laser cytometry, 2 h
Glucocorticoid receptor (Homo sapiens), sequence (P04150 whole entry, looked up, the tested form may be a part): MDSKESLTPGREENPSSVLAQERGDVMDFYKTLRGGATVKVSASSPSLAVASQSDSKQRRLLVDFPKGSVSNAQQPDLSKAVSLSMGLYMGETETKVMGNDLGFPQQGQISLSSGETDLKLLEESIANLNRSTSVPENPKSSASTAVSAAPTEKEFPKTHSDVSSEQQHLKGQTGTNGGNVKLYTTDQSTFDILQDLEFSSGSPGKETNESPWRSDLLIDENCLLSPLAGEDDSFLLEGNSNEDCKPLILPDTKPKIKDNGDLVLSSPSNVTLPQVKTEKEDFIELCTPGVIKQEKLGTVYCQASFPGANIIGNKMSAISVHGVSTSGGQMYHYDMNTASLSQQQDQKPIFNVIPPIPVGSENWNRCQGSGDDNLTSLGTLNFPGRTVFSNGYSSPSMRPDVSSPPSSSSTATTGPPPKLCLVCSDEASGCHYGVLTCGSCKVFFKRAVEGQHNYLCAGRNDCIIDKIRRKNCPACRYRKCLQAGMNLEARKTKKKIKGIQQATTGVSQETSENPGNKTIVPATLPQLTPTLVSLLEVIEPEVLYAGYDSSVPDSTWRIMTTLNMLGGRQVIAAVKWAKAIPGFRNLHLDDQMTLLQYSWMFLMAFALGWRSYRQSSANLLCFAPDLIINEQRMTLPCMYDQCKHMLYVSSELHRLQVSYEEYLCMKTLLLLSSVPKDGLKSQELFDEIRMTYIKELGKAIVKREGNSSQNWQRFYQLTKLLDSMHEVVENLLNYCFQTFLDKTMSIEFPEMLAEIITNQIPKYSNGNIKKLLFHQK

[6] = molecular target: Glucocorticoid receptor (Homo sapiens) (UniProt P04150); test: GR-EFC Redistribution (AID 451; calls by dose curve; also: potency is read from the fitted curve at half-maximal effect); conditions: CHO-K1 GR-EFC translocation, beta-gal luminescence, 2 h
Summary of the method: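 CHO-K1 cells stably expressing nuclear-localized β-gal enzyme acceptor and GR fused C-terminally to the enzyme donor fragment; ligand-driven nuclear translocation restores β-gal by complementation. Compounds titrated up to 46 uM final, 2 h at 37 °C; luminescence read.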

[7] = molecular target: Mitogen-activated protein kinase 10 (Mus musculus) (UniProt Q61831); test: JNK3 AlphaScreen Assay (AID 530; active = well fitted curve in either direction with a large enough effect, not every such curve was filed as active;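 also: kinase came from lysate of stimulated human HepG2 cells; signal reports phosphorylation of biotinylated GST-cJun 1-79 at Ser73 with 10 µM ATP; % is scaled to controls: 0 for no effect and ±100 for the full control effect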)
Summary of the method: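 JNK3 came from HepG2 lysates pre-activated with IL-1beta and TNF-alpha and phosphorylated biotinylated GST-cJun (1-79) at 10 uM ATP, pH 7.6, room temperature. Compounds were titrated. AlphaScreen signal used anti-phospho-cJun (Ser73) antibody.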

[8] = molecular target: 3',5'-cyclic-AMP phosphodiesterase 4B (Homo sapiens) (UniProt Q07343); test: qHTS Assay for Inhibitors of PDE-IV (AID 607; active = well fitted activation curve with a large enough effect in the main read-out, with a control signal flat, not every such curve was filed as active; also: % of control where 0% means no effect)
3',5'-cyclic-AMP phosphodiesterase 4B (Homo sapiens), sequence (Q07343 whole entry, looked up): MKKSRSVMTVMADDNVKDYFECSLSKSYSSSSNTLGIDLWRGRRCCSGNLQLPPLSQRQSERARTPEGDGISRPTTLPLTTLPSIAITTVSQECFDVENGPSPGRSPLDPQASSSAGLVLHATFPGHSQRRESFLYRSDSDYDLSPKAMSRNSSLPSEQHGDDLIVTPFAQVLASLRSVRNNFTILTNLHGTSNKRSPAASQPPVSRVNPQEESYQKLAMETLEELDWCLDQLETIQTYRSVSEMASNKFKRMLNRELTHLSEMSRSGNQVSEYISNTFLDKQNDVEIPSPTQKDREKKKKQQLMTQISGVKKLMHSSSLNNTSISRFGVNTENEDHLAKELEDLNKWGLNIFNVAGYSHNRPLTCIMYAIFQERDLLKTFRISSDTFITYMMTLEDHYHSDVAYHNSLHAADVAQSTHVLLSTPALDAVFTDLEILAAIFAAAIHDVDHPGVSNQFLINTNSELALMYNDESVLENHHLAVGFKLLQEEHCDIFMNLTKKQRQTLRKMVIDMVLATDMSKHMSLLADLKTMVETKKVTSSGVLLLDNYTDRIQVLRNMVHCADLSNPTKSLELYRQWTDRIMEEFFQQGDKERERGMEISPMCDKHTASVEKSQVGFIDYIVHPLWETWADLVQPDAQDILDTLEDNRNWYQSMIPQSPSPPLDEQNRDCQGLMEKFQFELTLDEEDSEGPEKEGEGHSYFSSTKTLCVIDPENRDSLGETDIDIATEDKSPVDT
Summary of the method: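 Live HEK293 cells with a modified cyclic nucleotide-gated (CNG) channel report intracellular cAMP via membrane-potential dye fluorescence (ex 535/em 590 nm). Endogenous PDE-IV was targeted. Compounds were tested at up to 22.9 uM final; RO 20-1724 100 uM served as control.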

[9] = molecular target: Guanine nucleotide-binding protein G(i) subunit alpha-1 (Homo sapiens) (UniProt P63096); test: qHTS Assay for Inhibitors of RGS12 GoLoco Motif Activity (Green Fluorophore) (AID 879);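 also: 0% = labeled peptide with Gαi1 and full inhibition = labeled peptide alone without protein; negative values mean loss of peptide binding seen as reduced polarization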
Guanine nucleotide-binding protein G(i) subunit alpha-1 (Homo sapiens), sequence (P63096 whole entry, looked up): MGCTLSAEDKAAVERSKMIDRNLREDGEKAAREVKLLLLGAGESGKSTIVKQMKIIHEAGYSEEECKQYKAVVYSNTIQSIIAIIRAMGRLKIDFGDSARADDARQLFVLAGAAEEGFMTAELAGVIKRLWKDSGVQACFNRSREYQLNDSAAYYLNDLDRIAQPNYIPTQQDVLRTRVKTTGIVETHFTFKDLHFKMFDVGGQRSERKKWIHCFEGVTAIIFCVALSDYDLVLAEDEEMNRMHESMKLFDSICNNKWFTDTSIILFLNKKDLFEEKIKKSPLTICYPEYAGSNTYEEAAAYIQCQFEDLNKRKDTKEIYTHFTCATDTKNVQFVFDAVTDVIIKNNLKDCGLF
Summary of the method: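 Fluorescence polarization assay: 50 nM Gαi1 with 10 nM FITC-labeled RGS12 GoLoco peptide in 10 mM Tris pH 7.5, 150 mM NaCl, 0.1 mM GDP, 0.05% NP40, 10 min at room temperature with compound.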

[10] = molecular target: Pyruvate kinase (Leishmania mexicana) (UniProt Q27686); test: qHTS Validation Assay for Inhibitors of Leishmania Mexicana Pyruvate Kinase (AID 945);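 also: 0% = DMSO only neutral control wells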
Pyruvate kinase (Leishmania mexicana), sequence (Q27686 2-499 E452W): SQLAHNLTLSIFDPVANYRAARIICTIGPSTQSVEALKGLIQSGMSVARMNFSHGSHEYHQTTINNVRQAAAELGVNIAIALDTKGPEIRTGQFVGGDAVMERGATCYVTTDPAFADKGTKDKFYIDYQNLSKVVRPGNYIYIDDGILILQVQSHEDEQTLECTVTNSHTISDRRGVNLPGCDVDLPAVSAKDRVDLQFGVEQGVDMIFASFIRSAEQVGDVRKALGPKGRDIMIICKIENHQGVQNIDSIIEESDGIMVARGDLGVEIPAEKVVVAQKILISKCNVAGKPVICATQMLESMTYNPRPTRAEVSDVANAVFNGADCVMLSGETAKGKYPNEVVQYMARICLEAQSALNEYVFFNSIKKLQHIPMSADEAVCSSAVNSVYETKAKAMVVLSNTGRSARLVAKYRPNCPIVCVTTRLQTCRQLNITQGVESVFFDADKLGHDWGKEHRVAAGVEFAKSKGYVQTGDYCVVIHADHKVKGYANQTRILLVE
Summary of the method: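 Luminescent ATP detection (PKLight) after a 1 h room-temperature reaction of 0.2 nM LmPYK E451W mutant with 0.5 mM PEP and 0.1 mM ADP at pH 7.2. Activity is normalized to DMSO-only control wells.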

[11] = molecular target: Pyruvate kinase PKM (Homo sapiens) (UniProt P14618); test: qHTS Assay for Activators of Human Muscle Pyruvate Kinase (AID 954; active = well fitted curve in the direction sought with a large enough effect, not every such curve was filed as active;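 also: 0% = uninhibited enzyme and -100% = no enzyme or full thiadiazolimine inhibition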)
Summary of the method: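 Enzyme was run at intermediate activity so both inhibitors and activators could be detected. ATP formed from ADP and PEP by 0.1 nM human PKM2 during a 1 h room-temperature incubation was quantified by coupled luciferase luminescence.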

[12] = molecular target: Alpha-galactosidase A (Homo sapiens) (UniProt P06280); test: Counterscreen for Glucocerebrosidase Inhibitors: qHTS Assay for Human alpha-Galactosidase at pH 4.5 (AID 992); also: 0% is about no effect
Alpha-galactosidase A (Homo sapiens), sequence (P06280 whole entry, looked up): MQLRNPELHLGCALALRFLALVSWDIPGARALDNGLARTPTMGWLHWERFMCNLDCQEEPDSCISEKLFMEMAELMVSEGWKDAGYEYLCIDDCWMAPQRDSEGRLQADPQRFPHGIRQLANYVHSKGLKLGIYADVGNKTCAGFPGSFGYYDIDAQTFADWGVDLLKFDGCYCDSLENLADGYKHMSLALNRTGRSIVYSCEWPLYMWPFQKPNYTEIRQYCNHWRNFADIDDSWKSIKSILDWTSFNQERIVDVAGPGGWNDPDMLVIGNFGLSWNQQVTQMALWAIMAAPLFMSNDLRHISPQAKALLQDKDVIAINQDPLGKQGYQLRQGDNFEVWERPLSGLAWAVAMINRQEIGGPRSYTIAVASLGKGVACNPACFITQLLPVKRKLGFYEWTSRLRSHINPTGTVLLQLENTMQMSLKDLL
Summary of the method: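 Read-out is 4-methylumbelliferone fluorescence (365 nm excitation, 440 nm emission) after a pH 10 NaOH/glycine stop. Reactions held 2 nM enzyme and 80 uM substrate at pH 4.5 for 20 min at room temperature.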

[13] = molecular target: alpha-glucosidase (Oryza sativa, rice) (UniProt Q653V4); test: Counterscreen for Glucocerebrosidase Inhibitors: qHTS Assay for Rice alpha-Glucosidase at pH 5.0 (AID 997);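 also: 0% = full activity with enzyme and -100% = basal without enzyme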
Summary of the method: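 Rice alpha-glucosidase (4 nM final) with 400 uM 4-methylumbelliferyl-alpha-D-glucopyranoside in citrate buffer pH 5.0, 20 min at room temperature, stopped at pH 10; fluorescence 365/440 nm, compounds 0.7 nM–77 uM, AC50 from Hill fits.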

[14] = molecular target: DNA dC->dU-editing enzyme APOBEC-3G (Homo sapiens) (UniProt Q9HC16); test: qHTS for inhibitors of Vif-A3G interactions: Validation (AID 588379); also: 0% is about no effect
DNA dC->dU-editing enzyme APOBEC-3G (Homo sapiens), sequence (Q9HC16 whole entry, looked up): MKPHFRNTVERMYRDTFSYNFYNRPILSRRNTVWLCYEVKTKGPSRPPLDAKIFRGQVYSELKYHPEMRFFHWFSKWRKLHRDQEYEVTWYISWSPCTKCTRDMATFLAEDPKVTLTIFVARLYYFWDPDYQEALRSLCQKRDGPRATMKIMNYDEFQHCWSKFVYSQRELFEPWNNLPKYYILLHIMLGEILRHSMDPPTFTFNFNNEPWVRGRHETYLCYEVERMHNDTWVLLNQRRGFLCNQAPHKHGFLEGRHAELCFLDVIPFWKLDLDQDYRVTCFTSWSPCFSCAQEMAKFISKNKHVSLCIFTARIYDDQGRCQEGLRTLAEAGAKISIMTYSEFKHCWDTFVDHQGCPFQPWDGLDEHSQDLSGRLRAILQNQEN
Summary of the method: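 HeLa cells stably expressing Vif and A3G-eYFP, 700 cells/well, incubated overnight at 37 deg C, then exposed to compound overnight at 37 deg C. Inhibition of Vif-mediated degradation read as increased yellow fluorescence (Ex 488/Em 500-530) by laser-scanning cytometry.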

[15] = test system: Zika virus NS2B-NS3 protease; test: Primary screen GU AMC qHTS for Zika virus inhibitors (AID 1347154);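 also: 0% = no-inhibitor control and -100% = no-enzyme control; nearly all actives have a fitted effect of over 70% in size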
Summary of the method: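 Unlinked Zika NS2B hydrophilic domain/NS3 protease domain noncovalent complex (25 nM final) in 10 mM Tris-HCl pH 8.0, 0.01% Tween 20, with AMC peptide substrate. Fluorescence (ex 340, em 450 nm) change over 15 min, room temperature; percent inhibition fitted to 4-parameter Hill equation.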

[16] = Primary qHTS for small molecule stabilizers of the endoplasmic reticulum resident proteome: Secreted ER Calcium Modulated Protein (SERCaMP) assay (AID 1508630); also: % is scaled to controls: 0 for no effect and ±100 for the full control effect
Summary of the method: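 GLuc-SERCaMP-expressing SH-SY5Y cells, pretreated 16 h with compound, are challenged with thapsigargin to empty ER calcium stores; after 4 h, coelenterazine is added directly to the medium and luminescence is imaged.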

[17] = molecular target: Cytochrome P450 3A4 (Homo sapiens) (UniProt P08684); test: qHTS Assay for Activators of Cytochrome P450 3A4 (AID 885); also: nearly all actives have a fitted effect of over 65% in size
Cytochrome P450 3A4 (Homo sapiens), sequence (P08684 whole entry, looked up): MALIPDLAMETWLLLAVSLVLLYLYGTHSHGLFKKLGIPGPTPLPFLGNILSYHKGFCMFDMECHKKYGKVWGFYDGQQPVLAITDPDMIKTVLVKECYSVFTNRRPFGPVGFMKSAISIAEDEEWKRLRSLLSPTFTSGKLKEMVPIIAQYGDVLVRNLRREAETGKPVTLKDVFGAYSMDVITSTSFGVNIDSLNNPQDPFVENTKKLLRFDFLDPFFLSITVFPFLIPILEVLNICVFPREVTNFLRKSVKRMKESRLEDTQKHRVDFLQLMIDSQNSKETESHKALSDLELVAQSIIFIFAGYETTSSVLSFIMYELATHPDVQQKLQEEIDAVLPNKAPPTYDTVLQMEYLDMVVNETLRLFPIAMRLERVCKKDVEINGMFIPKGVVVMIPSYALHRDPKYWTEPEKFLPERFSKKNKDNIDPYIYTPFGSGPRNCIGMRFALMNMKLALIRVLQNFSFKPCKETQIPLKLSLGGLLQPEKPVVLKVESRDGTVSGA
Summary of the method: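 Quantitative HTS format: compounds preincubated with 20nM human CYP3A4 and Luciferin-PPXE substrate at KM, reaction started by NADPH regeneration, stopped after 60 min, luciferase luminescence read 20 min later.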

[18] = molecular target: Ubiquitin carboxyl-terminal hydrolase 1 (Homo sapiens) (UniProt O94782); test: Inhibitors of USP1/UAF1: Pilot qHTS (AID 504865);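 also: rhodamine fluorescence freed from ubiquitin-rhodamine substrate followed over time; top concentration of the series differs between compounds; % is scaled to controls: 0 for no effect and ±100 for the full control effect; nearly all actives have a fitted effect of over 35% in size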
Ubiquitin carboxyl-terminal hydrolase 1 (Homo sapiens), sequence (O94782 whole entry, looked up): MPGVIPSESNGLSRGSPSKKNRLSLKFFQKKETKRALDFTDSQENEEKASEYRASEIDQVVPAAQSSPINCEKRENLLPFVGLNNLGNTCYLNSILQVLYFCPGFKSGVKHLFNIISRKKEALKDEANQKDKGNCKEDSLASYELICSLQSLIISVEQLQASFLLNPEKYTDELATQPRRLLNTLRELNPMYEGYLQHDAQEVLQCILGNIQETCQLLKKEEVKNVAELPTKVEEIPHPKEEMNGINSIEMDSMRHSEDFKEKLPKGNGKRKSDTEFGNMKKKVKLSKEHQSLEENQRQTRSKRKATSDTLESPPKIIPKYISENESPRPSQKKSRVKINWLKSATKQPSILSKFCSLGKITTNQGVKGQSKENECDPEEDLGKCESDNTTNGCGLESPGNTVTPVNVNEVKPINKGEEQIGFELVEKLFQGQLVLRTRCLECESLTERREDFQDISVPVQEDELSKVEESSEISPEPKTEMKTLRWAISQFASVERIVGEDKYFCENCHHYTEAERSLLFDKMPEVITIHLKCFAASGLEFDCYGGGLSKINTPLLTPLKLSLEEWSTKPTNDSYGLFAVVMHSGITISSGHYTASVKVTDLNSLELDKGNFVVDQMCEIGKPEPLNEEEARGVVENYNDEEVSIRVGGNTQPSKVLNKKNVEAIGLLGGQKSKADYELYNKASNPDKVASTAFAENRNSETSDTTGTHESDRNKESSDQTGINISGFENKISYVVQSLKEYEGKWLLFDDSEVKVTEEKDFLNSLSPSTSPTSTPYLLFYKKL
Summary of the method: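 USP1/UAF1 complex (1nM) preincubated with compound 15 min at room temperature, then Ub-Rho substrate (150nM final) added. Fluorescence read kinetically at 480/540 nm, 6 reads every 60 seconds. Buffer: 50mM HEPES pH 7.8, 0.5mM EDTA, 0.1 mg/ml BSA, 1mM TCEP, 0.01% Tween-20.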

NC[C@H](CP(=O)(O)O)c1ccc(Cl)cc1
inactive: outcome [1] | Potency [2] | activity change, negative = inhibition ([3]; at 38 µM (top of the series)) 3.15% | outcome [4] | Potency [5] > 46 µM | Potency [6] > 46 µM | outcome [7] | Potency [8] | outcome [9] | outcome [10] | outcome [11] | outcome [12] | outcome [13] | Potency [14] | Potency [15] | Potency [16]

NC(=NCCc1ccc(I)cc1)SCCCc1cnc[nH]1
inactive: Potency [5] > 46 µM | Potency [6] > 46 µM | outcome [7] | Potency [17] | Potency [18] | Potency [14] | Potency [15] | Potency [16]
active: Potency [2] 15.8 µM

CCOC(=O)c1cc2c(cn1)[nH]c1ccccc12
inactive: outcome [1] | activity change, negative = inhibition ([3]; at 17.2 µM (top of the series)) 26.1% | outcome [4] | Potency [5] > 20.6 µM | Potency [15] | Potency [16]

Clc1ccc(C2=CCC[C@H]3CC[C@@H]2N3)cn1
inactive: Potency [5] > 46 µM | Potency [6] > 46 µM | outcome [7] | Potency [17] | Potency [18] | Potency [14] | Potency [15] | Potency [16]
active: Potency [2] 15.8 µM

COC1=CC(=O)OC(/C=C/c2ccccc2)C1 (stereo not given)
inactive: outcome [1] | activity change, negative = inhibition ([3]; at 17.2 µM (top of the series)) -0.501% | outcome [4] | Potency [5] > 20.6 µM | Potency [15] | Potency [16]

CC1=C(O)C(=O)[C@H]2O[C@@H]2C1=O
inactive: Potency [2] | Potency [5] > 46 µM | Potency [6] > 46 µM | outcome [7] | Potency [8] | Potency [18] | Potency [15] | Potency [16]

O=C1CC[C@@]2(O)[C@H]3Cc4ccc(O)c5c4[C@@]2(CCN3CC2CC2)[C@@H]1O5
inactive: outcome [1] | activity change, negative = inhibition ([3]; at 38 µM (top of the series)) 8.31% | outcome [4] | outcome [7] | Potency [8] | outcome [9] | outcome [10] | outcome [12] | outcome [13] | Potency [18] | Potency [14] | Potency [15] | Potency [16]

CCCCCCCCCOc1ccc2[nH]cc(CCN)c2c1
inactive: Potency [5] > 46 µM | Potency [6] > 46 µM | Potency [8] | Potency [17] | Potency [14] | Potency [15] | Potency [16]
active: Potency [2] 0.0398 µM
